{
  "source": "PubChem BioAssay (NCI)",
  "note": "Compounds without any hit were thinned out: in the full panel of roughly 79,000, 15% have a hit. A number with no mark means an inactive call. Active and inactive are the calls of the source. Cut-off read from the data, not from the text of the source: active = growth inhibition above about 70%; inactive = the rest.",
  "data": [
    {"assay": "NCI Yeast Anticancer Drug Screen. Data for the cln2 rad14 strain (AID 165);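 note: 0% = growth equal to vehicle treated cultures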", "settings": "S. cerevisiae cln2 rad14 strain, at 50.0 µM, hits give high values", "method": "Growth inhibition of yeast strains with defined genetic alterations is measured as a screen for potential anti-cancer activity. Selected strains with alterations in DNA damage repair or cell cycle control were exposed to compounds and growth inhibition was measured relative to vehicle treated controls. The strain used in this assay is cln2 rad14", "values": [
      {"smiles": "COc1cc(NC(C)CNC(C)C)c2ncccc2c1", "note": "(stereo not given)", "growth inhibition": "-34%"},
      {"smiles": "CCCC(O)CO", "note": "(stereo not given)", "growth inhibition": "-0.6%"},
      {"smiles": "Nc1nc2c(ncn2C2OCC(O)C(O)C2O)c(=O)[nH]1", "note": "(stereo not given)", "growth inhibition": "-6.15%"},
      {"smiles": "COC(=O)CNC(=O)C1CSC(C)(C)N1", "note": "(stereo not given)", "growth inhibition": "-12.2%"},
      {"smiles": "CCOC(=O)C(OCC1CC=CCC1)Sc1ccccc1", "note": "(stereo not given)", "growth inhibition": "-19.3%"},
      {"smiles": "CC1CC=CCC1COB(OCC1CC=CCC1C)OCC1CC=CCC1C", "note": "(stereo not given)", "growth inhibition": "23.1%"},
      {"smiles": "COc1ccc2nc3cc(Cl)ccc3c(NN3CCN(CCO)CC3)c2c1", "growth inhibition": "0.25%"},
      {"smiles": "Cc1ncc(CSCC(=O)O)c(N)n1", "growth inhibition": "-9.05%"},
      {"smiles": "CS(=O)(=O)Nc1ccc(NS(C)(=O)=O)cc1", "growth inhibition": "1.75%"},
      {"smiles": "C=C(S(=O)(=O)CC)S(=O)(=O)CC", "growth inhibition": "-53%"},
      {"smiles": "CC(C)(Oc1ccc(/C=C/C(=O)c2ccccc2)cc1)C(=O)Nc1c(Cl)cccc1Cl", "growth inhibition": "-65.5%"},
      {"smiles": "COc1ccc(C(SCC(N)C(=O)O)(c2ccccc2)c2ccccc2)cc1", "note": "(stereo not given)", "growth inhibition": "-42.4%"},
      {"smiles": "CC1=C(/C=C/C(C)=C\\c2cc(C)cc(=O)o2)C(C)(C)CCC1", "growth inhibition": "-26.6%"},
      {"smiles": "Cc1ccc(C)c(C2NC(=O)c3ccccc3N2)c1", "note": "(stereo not given)", "growth inhibition": "-30.2%"},
      {"smiles": "CC(=O)Oc1cc2c(cc1C(NC(N)=O)c1ccc3c(c1)OCO3)OCO2", "note": "(stereo not given)", "growth inhibition": "-11.2%"},
      {"smiles": "O=c1[nH]cc(F)c(=S)[nH]1", "growth inhibition": "-16.4%"},
      {"smiles": "COS(=O)(=O)C=C(c1ccccc1)c1ccccc1", "growth inhibition": "-24.5%"},
      {"smiles": "CCSC1=C(SCC)C(=O)C(SCC)=C(SCC)C1=O", "growth inhibition": "-22.4%"},
      {"smiles": "OCC1=CC(c2ccccc2)(c2ccccc2)c2ccccc21", "growth inhibition": "93.2% (active)"},
      {"smiles": "COc1ccc(C(=O)CC(C#N)c2ccccc2Cl)cc1", "note": "(stereo not given)", "growth inhibition": "13.1%"},
      {"smiles": "CC(O)CN1CCN(CC(C)O)C(C)C1", "note": "(stereo not given)", "growth inhibition": "1.35%"},
      {"smiles": "CC1(C)CCC2(CC1)CC[N+](C)(CCC[N+](C)(C)C)CC2", "growth inhibition": "-11.8%"},
      {"smiles": "COc1ccc2c(CC(=O)O)cc(=O)oc2c1", "growth inhibition": "7.7%"},
      {"smiles": "COC(=O)[C@]12CCC(C)(C)C[C@H]1C1=CC[C@@H]3[C@@]4(C)CC[C@H](OC5OC(CO)C(O)C(O)C5OC5OC(CO)C(O)C(O)C5O)C(C)(C)[C@@H]4CC[C@@]3(C)[C@]1(C)CC2", "note": "(stereo not given in full)", "growth inhibition": "90% (active)"},
      {"smiles": "CC[n+]1c(COCCOc2ccccc2)sc2cc3c(cc21)OCO3", "growth inhibition": "12%"},
      {"smiles": "c1ccc2c(c1)Nc1nc3ccccc3nc1N2", "growth inhibition": "15.8%"},
      {"smiles": "COc1ccc(C)cc1Sc1ccc(C)cc1[N+](=O)[O-]", "growth inhibition": "-27.5%"},
      {"smiles": "CC1CC(C2=CC=CCS2)=Nc2ccccc2S1", "note": "(stereo not given)", "growth inhibition": "19.9%"},
      {"smiles": "OC[C@@H](O)[C@H]1NC[C@@H](O)[C@H]1O", "growth inhibition": "7.7%"},
      {"smiles": "CCCCCCCCCCOC1C(C(C)OCCCN(C)C)OC2OC3(CCCCC3)OC21", "note": "(stereo not given)", "growth inhibition": "16.1%"},
      {"smiles": "COc1c(C)cc(-c2cc(C)c(OC)c(C)c2)cc1C", "growth inhibition": "9.4%"},
      {"smiles": "CC1(C)C2CC3C(CCC4C(=O)OC(=O)C43)C1C2", "note": "(stereo not given)", "growth inhibition": "-5.3%"},
      {"smiles": "COc1ccc(-c2cc3cc(Cl)cc(Cl)c3oc2=O)cc1OC", "growth inhibition": "-4.85%"},
      {"smiles": "CCOc1cccc(N)c1", "growth inhibition": "-51%"},
      {"smiles": "CCCC[Si]CCCC", "growth inhibition": "14.6%"},
      {"smiles": "Cc1cc(N(CCC#N)CCC#N)ccc1/C(N=Nc1ccc(Cl)cc1)=N\\NC(=O)c1ccccc1", "growth inhibition": "-10.2%"},
      {"smiles": "O=C1c2ccccc2C(=O)c2c1cc1c(c2O)OCO1", "growth inhibition": "-10.2%"},
      {"smiles": "Cc1ccc(-c2c(C#N)c(-c3ccc(Cl)cc3)c(C#N)c(=O)n2NS(=O)(=O)c2ccc(C)cc2)cc1", "growth inhibition": "44.6%"},
      {"smiles": "Nc1cc(N)[nH]c(=S)n1", "growth inhibition": "-10.9%"},
      {"smiles": "COc1cccc2c1OC(=O)C(S(=O)(=O)c1ccccc1)C2", "note": "(stereo not given)", "growth inhibition": "-37.5%"}
    ]}
  ]
}
